Measurements as given in PubChem BioAssay AID1117273 (Broad Institute, 2014).
Values without a mark were called inactive. How the calls were made is not given here.

Assay: inhibitors of orthopox early gene expression, dose response, cell-based, single fluorophore reporter, dry powder (AID 1117273)
Conditions: orthopoxvirus-infected cells, early gene fluorescent reporter; at 10 µM; hits give high values

| SMILES | inhibition |
| --- | --- |
| C[C@@H](O)C#Cc1ccc2c(c1)O[C@@H](CN(C)Cc1ccc(-c3ccc(Cl)cc3)cc1)[C@@H](C)CN([C@@H](C)CO)S2(=O)=O | 17.2% |
| COc1ccccc1-c1ccc(CN(C)C[C@@H]2Oc3cc(C#C[C@@H](C)O)ccc3S(=O)(=O)N([C@@H](C)CO)C[C@@H]2C)cc1 | -12.9% |
| C[C@@H](O)C#Cc1ccc2c(c1)O[C@@H](CN(C)Cc1ccc(-c3ccccc3Cl)cc1)[C@@H](C)CN([C@@H](C)CO)S2(=O)=O | 59.3% |
| Cc1cccc(-c2ccc(CN(C)C[C@@H]3Oc4cc(C#C[C@@H](C)O)ccc4S(=O)(=O)N([C@@H](C)CO)C[C@@H]3C)cc2)c1 | 48% |
| Cc1ccccc1-c1ccc(CN(C)C[C@@H]2Oc3cc(C#C[C@@H](C)O)ccc3S(=O)(=O)N([C@@H](C)CO)C[C@@H]2C)cc1 | 63.3% |
| Cc1ccc(-c2ccc(CN(C)C[C@@H]3Oc4cc(C#C[C@@H](C)O)ccc4S(=O)(=O)N([C@@H](C)CO)C[C@@H]3C)cc2)cc1 | 32.5% |
| C[C@@H](O)C#Cc1ccc2c(c1)O[C@@H](CN(C)Cc1ccc(-c3cccc(Cl)c3)cc1)[C@@H](C)CN([C@@H](C)CO)S2(=O)=O | 48.5% |
